Structures are written as SMILES. Several values for one entry are separate records, joined by “and”; a condition that tells them apart may be missing. Identical values can stand only once. Some compounds were tested as several samples or in several runs, with calls that do not always agree. Activity calls are given as the source filed them. Unless noted, calls follow the shape of the dose curve; as a rule, active = well fitted curve in the direction sought with a large enough effect in the repeat runs; inconclusive = weak or mixed curves; inactive = no such curve, though single readings can be large; an effect the other way counts as inactive or inconclusive.

Our source for the Potency and outcome values is PubChem BioAssay (Tox21).

Assay [1] can be described thus: qHTS assay to identify small molecule antagonists of the glucocorticoid receptor (GR) signaling pathway - cell viability counter screen (AID 720693). Also: nearly all actives have a fitted effect of over 55% in size. Also: potency is read from the fitted curve at half-maximal effect.
A short description of assay [2]: qHTS assay for identifying genotoxic compounds that show differential cytotoxicity against isogenic chicken DT40 cell lines with known DNA damage response pathways - Rev3 mutant cell line (AID 743014; also: nearly all actives have a fitted effect of over 55% in size; also: potency is read from the fitted curve at half-maximal effect). (In general: qHTS replaces the single test concentration by a dilution series.)
Assay [3] is described as follows: qHTS assay for identifying genotoxic compounds that show differential cytotoxicity against isogenic chicken DT40 cell lines with known DNA damage response pathways - Rad54/Ku70 mutant cell line (AID 743015). Also: potency is read from the fitted curve at half-maximal effect; nearly all actives have a fitted effect of over 60% in size.
Assay [4] is described as follows: qHTS assay to identify small molecule antagonists of the androgen receptor (AR) signaling pathway - cell viability counter screen (AID 743033; also: nearly all actives have a fitted effect of over 45% in size; also: potency is read from the fitted curve at half-maximal effect).
Assay [5] is described as follows: qHTS assay to identify small molecule antagonists of the androgen receptor (AR) signaling pathway using the MDA cell line - cell viability counter screen (AID 743041; also: nearly all actives have a fitted effect of over 45% in size; also: potency is read from the fitted curve at half-maximal effect). The method, boiled down: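 Cytotoxicity counter screen: MDA-kb2 AR-luc cells, compound + R1881, 16 h, 37C, 0% CO2; CellTiter-Fluor added at 15.5 h, fluorescence read after 30 min.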
The subject of assay [6] is thyroid hormone receptor (rat, GH3 cells). The assay can be described thus: qHTS assay to identify small molecule agonists of the thyroid receptor (TR) signaling pathway (AID 743066; calls by dose curve).
Assay [7] is described as follows: qHTS assay to identify small molecule antagonists of the estrogen receptor alpha (ER-alpha) signaling pathway - cell viability counter screen (AID 743074; calls by dose curve;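 also: HEK293 cells carrying ER-alpha-UAS-bla reporter stimulated with 17beta-estradiol; nearly all actives have a fitted effect of over 45% in size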; also: potency is read from the fitted curve at half-maximal effect).
Assay [8] addresses Estrogen receptor (Homo sapiens) (UniProt P03372). Description: qHTS assay to identify small molecule agonists of the estrogen receptor alpha (ER-alpha) signaling pathway (AID 743075; calls by dose curve;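 also: HEK293 GripTite cells with ER-alpha and UAS-driven beta-lactamase reporter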; also: potency is read from the fitted curve at half-maximal effect).
For assay [9] the target is unchanged. Description: qHTS assay to identify small molecule agonists of the estrogen receptor alpha (ER-alpha) signaling pathway using the BG1 cell line (AID 743079). Also: nearly all actives have a fitted effect of over 20% in size. Also: potency is read from the fitted curve at half-maximal effect.
Assay [10] is described as follows: qHTS assay to identify small molecule antagonists of the estrogen receptor alpha (ER-alpha) signaling pathway using the BG1 cell line (AID 743080; calls by dose curve; also: series mostly up to about 70 µM; nearly all actives have a fitted effect of over 25% in size). The method, boiled down: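 Antagonist mode: compounds in DMSO were pinned onto BG1-Luc-4E2 cells alongside 17beta-estradiol agonist, incubated 21.5 h, and ERE-driven luciferase measured with ONE-Glo. Cytotoxicity was multiplexed using CellTiter-Fluor fluorescence.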

A short description of assay [11]: qHTS assay to identify small molecule antagonists of the estrogen receptor alpha (ER-alpha) signaling pathway using the BG1 cell line - cell viability counter screen (AID 743081).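 Also: compound given together with 17beta-estradiol as the ER stimulus; series mostly up to about 70 µM; nearly all actives have a fitted effect of over 45% in size.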
Assay [12] deals with Aromatase (Homo sapiens) (UniProt P11511). Description: qHTS assay to identify aromatase inhibitors (AID 743083). Also: nearly all actives have a fitted effect of over 55% in size. Also: potency is read from the fitted curve at half-maximal effect.
Assay [13] can be described thus: qHTS assay to identify aromatase inhibitors - cell viability counter screen (AID 743084).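 Also: cells stimulated with testosterone during compound exposure; nearly all actives have a fitted effect of over 55% in size.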 Also: potency is read from the fitted curve at half-maximal effect.
A short description of assay [14]: qHTS assay to identify small molecule antagonists of the thyroid receptor (TR) signaling pathway - cell viability counter screen (AID 743064). Also: nearly all actives have a fitted effect of over 50% in size. Also: potency is read from the fitted curve at half-maximal effect. The method, boiled down:
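In-well cytotoxicity read by CellTiter-Fluor (30 min, 37 C) following 23.5 h exposure of GH3 cells bearing a TRE-luciferase sensor. Compounds were added alongside 1 nM (final) T3 to drive TR transactivation.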

Assay [15] can be described thus: qHTS assay to identify small molecule antagonists of the thyroid receptor (TR) signaling pathway (AID 743065). Summed up:
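GH3.TRE-Luc rat pituitary cells (two TREs driving luciferase) were dosed with compound, then stimulated with 1 nM T3 (final) for 23.5 h at 37 C. ONE-Glo luminescence was the read-out, with CellTiter-Fluor fluorescence as the cytotoxicity counter-screen.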

Assay [16] addresses Estrogen receptor (Homo sapiens) (UniProt P03372). The assay can be described thus: qHTS assay to identify small molecule antagonists of the estrogen receptor alpha (ER-alpha) signaling pathway (AID 743069; active = well fitted curve in the direction sought with a large enough effect in the signal ratio in the repeat runs, not every such curve was filed as active; inconclusive = weak or mixed curves, or effect the other way; inactive = no such curve, though single readings can be large or run the other way; the % refers to the signal ratio). Summed up: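 Beta-lactamase FRET fluorescence is read after 2 hr at room temperature with LiveBLAzer B/G substrate. Before that, ER-alpha-bla HEK293 cells sit 4 hr after plating, then receive compound plus 17beta-estradiol and incubate 18 hr at 37C.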

For assay [17], the target named is Androgen receptor (Homo sapiens) (UniProt P10275). Description: qHTS assay to identify small molecule agonists of the androgen receptor (AR) signaling pathway (AID 743036; active = well fitted activation curve with a large enough effect in the signal ratio in the repeat runs, with a control signal flat, not every such curve was filed as active; inconclusive = weak or mixed curves, or effect the other way; inactive = no such curve, though single readings can be large or run the other way; the % refers to the signal ratio). The method, boiled down: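 Activation was read as beta-lactamase FRET signal from LiveBLAzer B/G substrate, added for 2 h at room temperature. Before that, GeneBLAzer AR-UAS-bla GripTite (HEK293) cells had 16 h compound exposure at 37C.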

Assay [18] has the same target. The assay can be described thus: qHTS assay to identify small molecule agonists of the androgen receptor (AR) signaling pathway using the MDA cell line (AID 743040; also: nearly all actives have a fitted effect of over 20% in size). The method, boiled down: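 Luciferase read-out, ONE-Glo, 30 min RT. Cells: MDA-kb2 AR-luc, MMTV promoter with AR and GR response elements. Compound exposure 16 h, 37C, 0% CO2, after 5 h pre-incubation. qHTS agonist mode.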

For assay [19] the target is unchanged. The assay can be described thus: qHTS assay to identify small molecule antagonists of the androgen receptor (AR) signaling pathway using the MDA cell line (AID 743042; also: nearly all actives have a fitted effect of over 55% in size). The method, boiled down: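 MDA-kb2 breast carcinoma cells carrying MMTV-luciferase (AR/GR responsive) were co-treated with compounds and the agonist R1881 for 16 h at 37C. Inhibition read as ONE-Glo luminescence; CellTiter-Fluor fluorescence measured in parallel for cytotoxicity.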

Sequence of Estrogen receptor (Homo sapiens) (P03372 whole entry, looked up): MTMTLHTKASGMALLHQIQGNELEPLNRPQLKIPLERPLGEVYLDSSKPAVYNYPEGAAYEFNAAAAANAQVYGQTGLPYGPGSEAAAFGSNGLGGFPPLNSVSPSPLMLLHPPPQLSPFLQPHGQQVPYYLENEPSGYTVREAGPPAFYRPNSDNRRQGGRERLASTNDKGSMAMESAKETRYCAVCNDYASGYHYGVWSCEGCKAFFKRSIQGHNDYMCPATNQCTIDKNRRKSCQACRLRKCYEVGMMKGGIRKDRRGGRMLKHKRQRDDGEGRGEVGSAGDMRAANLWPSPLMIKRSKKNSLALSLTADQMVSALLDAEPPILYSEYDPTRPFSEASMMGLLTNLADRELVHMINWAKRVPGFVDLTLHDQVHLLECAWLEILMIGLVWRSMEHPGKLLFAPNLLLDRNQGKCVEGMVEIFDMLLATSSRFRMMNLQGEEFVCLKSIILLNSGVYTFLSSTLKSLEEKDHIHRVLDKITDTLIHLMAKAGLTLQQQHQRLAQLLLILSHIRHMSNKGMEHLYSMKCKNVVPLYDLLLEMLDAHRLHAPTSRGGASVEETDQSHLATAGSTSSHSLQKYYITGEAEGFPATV
Sequence of Androgen receptor (Homo sapiens) (P10275 whole entry, looked up): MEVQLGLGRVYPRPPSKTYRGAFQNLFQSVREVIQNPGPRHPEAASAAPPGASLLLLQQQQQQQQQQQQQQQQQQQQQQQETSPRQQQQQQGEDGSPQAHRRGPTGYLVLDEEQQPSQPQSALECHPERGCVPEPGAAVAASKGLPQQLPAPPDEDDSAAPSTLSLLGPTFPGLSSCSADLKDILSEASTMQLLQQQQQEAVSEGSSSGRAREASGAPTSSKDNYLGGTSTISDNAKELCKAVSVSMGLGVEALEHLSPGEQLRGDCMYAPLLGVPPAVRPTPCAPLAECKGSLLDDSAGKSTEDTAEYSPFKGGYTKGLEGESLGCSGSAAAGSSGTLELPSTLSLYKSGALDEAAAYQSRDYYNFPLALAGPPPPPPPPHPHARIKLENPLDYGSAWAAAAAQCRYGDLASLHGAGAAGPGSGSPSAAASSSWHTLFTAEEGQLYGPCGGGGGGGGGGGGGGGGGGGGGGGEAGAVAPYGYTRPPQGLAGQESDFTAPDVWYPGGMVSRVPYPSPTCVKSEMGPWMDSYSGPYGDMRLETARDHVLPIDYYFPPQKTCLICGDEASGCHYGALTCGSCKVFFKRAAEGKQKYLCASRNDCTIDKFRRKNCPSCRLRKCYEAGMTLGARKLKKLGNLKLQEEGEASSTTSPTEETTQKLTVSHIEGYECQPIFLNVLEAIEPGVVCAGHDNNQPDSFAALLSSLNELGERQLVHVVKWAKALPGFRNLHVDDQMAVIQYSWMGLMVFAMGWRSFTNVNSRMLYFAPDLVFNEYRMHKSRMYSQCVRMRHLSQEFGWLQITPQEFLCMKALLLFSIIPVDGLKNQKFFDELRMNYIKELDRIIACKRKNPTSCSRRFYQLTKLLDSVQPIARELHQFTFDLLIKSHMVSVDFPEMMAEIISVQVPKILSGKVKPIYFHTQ
Sequence of Aromatase (Homo sapiens) (P11511 whole entry, looked up): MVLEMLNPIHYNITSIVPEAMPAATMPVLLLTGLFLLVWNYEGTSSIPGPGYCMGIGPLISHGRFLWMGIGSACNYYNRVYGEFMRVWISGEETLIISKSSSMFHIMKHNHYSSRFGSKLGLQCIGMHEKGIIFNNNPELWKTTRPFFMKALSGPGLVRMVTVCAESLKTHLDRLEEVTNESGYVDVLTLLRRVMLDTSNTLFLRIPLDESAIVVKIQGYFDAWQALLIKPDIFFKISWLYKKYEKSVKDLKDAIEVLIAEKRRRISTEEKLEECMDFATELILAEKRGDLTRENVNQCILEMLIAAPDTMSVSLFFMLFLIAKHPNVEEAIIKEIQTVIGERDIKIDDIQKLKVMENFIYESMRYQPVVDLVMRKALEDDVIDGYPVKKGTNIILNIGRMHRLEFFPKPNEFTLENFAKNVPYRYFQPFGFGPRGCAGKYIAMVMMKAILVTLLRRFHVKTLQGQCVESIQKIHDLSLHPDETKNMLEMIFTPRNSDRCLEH

`CC1CCC(C(C)C)C(OC(=O)c2ccccc2N)C1` (stereo unspecified): the Potency entry in [1], in [2], in assay [4], in [5], in [7] and in [10] was “inactive” in each case. Further, the Potency result in [11] is “inactive”. The Potency in assay [3] was 26.6 µM (active); in assay [8] it was 7.56 µM [inconclusive] (active) and 6.82 µM [inconclusive] (active); in [9], 3.35 µM (active) and 2.69 µM (active); in assay [12], “inactive and 60.3 µM (active)”; in assay [13], “inactive and 47.9 µM (active)”. The result in [6] was inactive.
Consider `CC(C)CC(C)(c1ccc(O)cc1)c1ccc(O)cc1`, for which the Potency in [1] is 49 µM (active); in assay [2], 27.4 µM (active) and 38.6 µM (active); in [3], 54.6 µM (active); in [4], 55.1 µM (active); in assay [14], 54.6 µM (active) and 54.5 µM (active); in assay [15], 27.4 µM (active) and 38.6 µM (active). The Potency was 55.1 µM (active) in [7], 48.7 µM (active) in assay [12] and 61.3 µM (active) in assay [13]. The result in [6] was inactive. Also, the Potency result in assay [11] was “inactive”.
For `CCCN(CCC)CCc1c[nH]c2ccccc12`, the Potency result in assay [1], in assay [4], in [5], in assay [16], in [7] and in assay [8] was “inactive” each time. Besides, the Potency result in assay [9], in assay [10], in assay [12] and in assay [13] was “inactive” throughout. Moreover, the Potency in [14] is 53.8 µM (active); in assay [15] it was 30.2 µM (active). For the same compound, the result in assay [6] was inactive.
Take `CCC(C)(C)C(=O)OC1=C(c2ccc(Cl)cc2Cl)C(=O)OC12CCCCC2`: the Potency result in [1], in [4], in [17], in [18], in assay [5] and in assay [19] was “inactive” in each case. Moreover, the Potency entry in assay [7], in assay [8], in assay [11], in [12] and in [13] was “inactive” throughout. The Potency in assay [15] and in [9] was 54.5 µM (active) each time. Also, in [6], the outcome was inactive.
Turning to `CC(C)CCCCCCCOP(=O)(Oc1ccccc1)Oc1ccccc1`, the Potency result in [1], in [4], in assay [16], in assay [7], in assay [8] and in assay [9] was “inactive” in each case. Besides, the Potency result in [10], in assay [11], in [12] and in assay [13] was “inactive” in each case. For the same compound, the Potency in assay [14] is 27.4 µM (active).
For the compound `CC(=O)Nc1ccc2c(c1)Cc1ccccc1-2`, the Potency result in assay [1], in [4], in assay [14], in assay [16], in assay [7] and in [8] was “inactive” each time. Further, the Potency result in [11], in assay [12] and in [13] was “inactive” in each case. In addition, the figures for the Potency in assay [3] and in [9] were 62.1 µM (active) and 11 µM (active), respectively. The result in assay [6] was inactive.
On to `CC(Cc1ccc(C(C)(C)C)cc1)CN1C[C@@H](C)O[C@@H](C)C1` (stereo partly specified), for which the Potency result in assay [1], in [5], in [14], in [7] and in assay [11] was “inactive” in each case. Moreover, the Potency in assay [2] is 5.45 µM (active). For the same compound, the outcome in assay [6] was inactive.
On to `BrCBr`, for which the Potency result in assay [1], in assay [4], in assay [5], in assay [14], in [16] and in [7] was “inactive” in each case. The Potency result in [8], in [9], in [10], in assay [11], in [12] and in [13] was “inactive” in each case. Also, the outcome in assay [6] was inactive.
In the case of `CC(C)[C@H](C(=O)OC(C#N)c1cccc(Oc2ccccc2)c1)c1ccc(OC(F)F)cc1` (stereo partly specified), the Potency result in assay [1], in assay [4], in assay [5], in assay [14], in assay [7] and in assay [11] was “inactive” in each case. Moreover, the Potency result in assay [13] was “inactive”. For the same compound, the Potency was 34.4 µM (active) in [2] and 54.5 µM (active) in assay [15]. Moreover, the compound was called inactive in assay [6].
Consider `CCOCn1c(-c2ccc(Cl)cc2)c(C#N)c(Br)c1C(F)(F)F`, for which the Potency is 3.47 µM (active) in assay [1]; 2.17 µM (active) in assay [2]; 0.871 µM (active) in assay [4]; 3.86 µM (active) in assay [5]; 6.11 µM (active) in assay [14]; 1.37 µM (active) in assay [15]. Besides, in assay [12], the Potency was 9.69 µM (active).
